Bioassay records as filed in PubChem BioAssay.
An excerpt weighted towards active compounds, which were near 2.1% of everything screened.
HIF-2a inh – HIF-2a inhibition | 786-0 RCC cells HIF-2a reporter, luciferase luminescence, overnight | inhibition, % at 18.8 µM | 360,000 compounds, 0.72% hits;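 active = inhibition of the luminescence signal of 40% or more relative to plate controls, in a single-dose primary screen at 18.75 µM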
KKLEB cytotox – counter-screen for CF NF-kB inhibitors: cytotoxicity. 360,000 compounds, 0.36% hits. KKLEB CF airway cells viability, ATPlite luminescence, overnight; active compounds read low; cells stimulated with P. aeruginosa culture filtrate. AID 602141. activity change (cytotoxicity), % at 5 µM;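 active = corrected activity change at or below -50% at 5 µM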
PAX8 inh HTS – lowers PAX8-driven luciferase in RMG-I cells; AID 652154; 360,000 compounds, 1.2% hits; inhibition, % at 12.6 µM; RMG-I TPO-luciferase reporter, SteadyGlo, 24 h;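 active = mean replicate inhibition at least 60% with every replicate also reaching 60%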;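 also: luciferase light reporting Pax8 driven TPO promoter activity; plate controls were median of neutral control wells for no effect and mitoxantrone controls for full effect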
CF NFkB block – inhibitors of cystic fibrosis induced NF-kB; KKLEB NF-kB-GFP reporter, PAF-induced, GFP fluorescence overnight; inhibition, % at 5 µM; 360,000 compounds, 0.86% hits; AID 588850;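 active = at least 50% inhibition at 5 µM, scaled per plate between neutral and stimulator controls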;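 also: PAF is a Pseudomonas aeruginosa culture filtrate used as stimulus; plate controls were PAF-stimulated DMSO wells for no effect and unstimulated DMSO wells for full effect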
EWS-Fli block – inhibitors of EWS/Fli oncoprotein transcriptional activity; A673 NR0B1-luciferase reporter, viability-normalised; inhibition, % at 12.6 µM; 350,000 compounds, 0.67% hits;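 active = mean inhibition of at least 50% after viability correction, with every replicate also passing that limit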;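 also: firefly luciferase signal divided by Alamar Blue viability fluorescence both relative to DMSO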
CF NFkB conf – confirmation of cystic fibrosis induced NF-kB inhibitors | KKLEB CF airway cells, PAF-induced NF-kB-GFP fluorescence, overnight | inhibition, % at 5 µM | AID 602472 | shares compounds with CF NFkB block | 1,300 compounds, 64% hits; in the data active = inhibition above about 40%;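 also: stimulus PAF is a Pseudomonas aeruginosa filtrate and not platelet activating factor; plate controls were DMSO wells with stimulus for no effect and unstimulated DMSO wells for full effect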
* hit, by the source's call; nt = no result shown; ! = not confirmed by another sample.

SMILES	HIF-2a inh	KKLEB cytotox	PAX8 inh HTS	CF NFkB block	EWS-Fli block	CF NFkB conf
COc1cc(NC(=O)c2cc3cccc(OC)c3o2)cc(C(=O)Nc2cccc(C(F)(F)F)c2)c1	6	-27	92*	62*	29	70*
O=C(NCCc1c[nH]c2ccccc12)c1ccc([N+](=O)[O-])o1	5	-8	72*	70*	14	43*
Oc1ccc(Nc2ncnc3scc(-c4ccccc4)c23)cc1	24	-16	-10	61*	16	78*
Cc1nc2nc(C)c(CCC(=O)NC(C)c3ccc4c(c3)OCCO4)c(C)n2n1 (stereo not given)	-12	5	-15	-7	nt	nt
Cn1ccc2c(N3c4ccccc4CCc4ccccc43)cc3c(c21)C1CCC3O1 (stereo not given)	7	-17	-4	85*	-13	15
O=C(Nc1ccccc1)Nc1ncc([N+](=O)[O-])s1	-136	-42	85*	57*	14	87*
CCCC(=O)Nc1ccc2c(c1)C(=O)N(C)C[C@H](OC)[C@@H](C)CN(C(=O)CC)[C@@H](C)CO2	nt	nt	nt	nt	-4	nt
Cc1ccc(S(=O)(=O)N(C)C[C@@H]2OCCCC[C@@H](C)Oc3ccc(NS(=O)(=O)c4cccs4)cc3C(=O)N([C@H](C)CO)C[C@@H]2C)cc1	nt	nt	7	nt	-7	nt
Cc1cn(-c2cc(C(=O)Nc3ccc(C)c(NC(=O)C(=O)c4c[nH]c5ccccc45)c3)cc(C(F)(F)F)c2)cn1	24	0	40	50*!	27	21
CCOC(=O)c1c(-c2ccc(C)cc2)csc1NC(=O)c1ccc(N2C(=O)CCC2=O)cc1	10	-41	-6	58*	2	55*
CC(C)NC(=O)N(C)C[C@H]1OCCCC[C@H](C)Oc2ccc(NC(=O)Nc3ccc(F)cc3)cc2C(=O)N([C@@H](C)CO)C[C@H]1C	nt	nt	-5	nt	-10	nt
CCN(CC)c1ccc(C2Nc3cccc4cccc(c34)N2)cc1	-43	13	-17	-26	-32	nt
CCCCC(=O)Nc1cccc(-c2csc(-c3ccccc3)n2)c1	-141	9	-83	-4	-14	nt
COc1ccccc1Cc1c(-c2ccc(F)cc2)nc2c(C)cc(Br)cn12	-52	4	-8	60*	-6	16
CC(=O)OCC(=O)C1(O)CCC2C3CC(F)C4=CC(=O)CCC4(C)C3C(=O)CC21C (stereo not given)	15	-2	-11	28	4	nt
COc1ccc(NC(=O)c2cc3c(CO)cnc(C)c3oc2=Nc2cccc(F)c2)c(OC)c1	8	-33	10	52*	-4	26
COc1nc(-c2ccc(C)cc2)ccc1-c1noc(-c2cccnc2)n1	-6	-32	16	53*	nt	19
CCCNC(=O)N(C)C[C@@H]1Oc2ncc(C#CC3CC3)cc2C(=O)N([C@@H](C)CO)C[C@@H]1C	nt	nt	nt	nt	-3	nt
COc1cccc(-c2ccc3n(c2=O)C[C@@H]2[C@@H](CO)[C@H](C(=O)N(C)C)N(CC4CC4)[C@H]32)c1	nt	nt	-7	nt	3	nt
O=[N+]([O-])c1cccc(/C=N/Nc2cc(N3CCOCC3)ncn2)c1	-105	1	-28	53*	-29	72*
C[C@@H]1CN([C@@H](C)CO)S(=O)(=O)c2ccc(C3=CCCC3)cc2O[C@@H]1CN(C)C(=O)c1ccccn1	nt	nt	nt	nt	-2	nt
C[C@@H]1CN([C@H](C)CO)C(=O)c2cc(NC(=O)Nc3ccc4c(c3)OCO4)ccc2O[C@H]1CN(C)C(=O)Nc1cccc2ccccc12	nt	nt	nt	nt	2	nt
COc1cccc(NC(=O)Nc2nnc(CC(=O)NCc3ccccc3)s2)c1	12	-2	-24	61*	-21	80*
O=C(Cc1ccccn1)N[C@H]1CC[C@@H](CCn2cc(-c3ccccc3)nn2)O[C@@H]1CO	nt	nt	16	nt	9	nt
Cc1ccc(-c2n[nH]c(=S)n2/N=C/c2ccc(C)o2)cc1	14	-4	19	16	nt	nt
SMILES	HIF-2a inh	KKLEB cytotox	PAX8 inh HTS	CF NFkB block	EWS-Fli block	CF NFkB conf
COc1ccc(Cc2c(-c3ccco3)nc3ccc(Br)cn23)c(C)c1	-21	-26	-2	53*	-11	-13
CCN1CCN(Cc2ccc(NC(=O)c3ccc(C)c(NC(=O)c4csc(-c5ccncc5)n4)c3)cc2C(F)(F)F)CC1	22	-8	25	71*	5	46*
COc1ccccc1-c1ccc2c(c1)O[C@@H](CN(C)C(=O)c1cccnc1)[C@H](C)CN([C@@H](C)CO)S2(=O)=O	nt	nt	-6	nt	3	nt
C/C(=N\Nc1cc(N2CCOCC2)ncn1)c1cccc([N+](=O)[O-])c1	-68	-7	6	56*	-10	64*
Cc1c2ccncc2cc2c1[nH]c1ccccc12	18	-46	-28	55*	4	21
COC(=O)N1C(=O)[C@](c2ccccc2)(C2CCCCC2)N1C(=O)OC	26	8	10	40	12	nt
Cc1ccc(Cc2c(-c3ccc(F)cc3)nc3c(C)cc(Br)cn23)cc1	-39	-30	nt	59*	nt	16
COc1cc(-c2cnc3c(NC=O)cc(-c4ccc(C)cc4)cn23)cc(OC)c1OC	-34	-24	90*	51*	44	71*
COC(=O)N1C(=O)[C@@](c2ccccc2)(C2CCCC2)N1C(=O)OC	35	-16	nt	67*	nt	46*
COc1ccccc1S(=O)(=O)N[C@H]1CC[C@@H](CCNC(=O)C2CCCC2)O[C@H]1CO	nt	nt	-11	nt	5	nt
C[C@H](CO)N1C[C@H](C)[C@H](CN(C)C)OCc2cn(nn2)CCCC1=O	nt	nt	-11	nt	0	nt
CC(=O)Oc1ccccc1C(=O)Oc1ccc(/C=N/n2cnnc2)cc1	15	-15	-16	73*	nt	64*
COc1ccc(N(C(=O)CCC(=O)Nc2cc(C)on2)C(C(=O)NC2CCCC2)c2ccco2)cc1 (stereo not given)	-1	5	4	-2	4	nt
Cc1ccc(-c2csc3ncnc(NCCN4CCOCC4)c23)cc1	31	-23	3	58*	nt	47*
S=c1[nH]nc(-c2ccncc2)n1/N=C/C(Cl)=C\c1ccccc1	-134	-13	-18	73*	-47	78*
COc1ccc2c3c(n(C)c2c1)[C@H](CO)N(C(C)=O)CC31CCN(C(=O)c2ccccc2)CC1	nt	nt	nt	nt	0	nt
CCOc1ccccc1NC(=O)c1ccc(OCC)c([N+](=O)[O-])c1	-10	-5	-7	1	0	nt
CCCC(=O)N1CC2(C1)CN(C(=O)C1CCC1)[C@H](CO)c1[nH]c3cc(OC)ccc3c12	nt	nt	-18	nt	-12	nt
C[C@@H]1CCCCO[C@H](CN(C)S(=O)(=O)c2ccccc2)[C@H](C)CN([C@H](C)CO)C(=O)c2cc(NS(=O)(=O)c3ccc(Cl)cc3)ccc2O1	nt	nt	46	nt	-1	nt
CCC1Nc2ncnc(N3CCCCC3)c2N(Cc2ccc(C)cc2)C1=O (stereo not given)	19	-10	-25	71*!	1	17
O=C1OC(Nc2nc(-c3ccc(F)cc3)cs2)c2ccccc21 (stereo not given)	-69	-2	11	53*	2	71*
CCC(CO)Oc1cc(NCc2ccccc2C(F)(F)F)c2ncn(C(C)C)c2c1 (stereo not given)	22	-17	17	61*	0	11
